According to PubChem BioAssay (NCI):
About 83,000 compounds went through this panel and 20% of them were active in at least one assay; those are over-represented in the sample as a whole.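 Assay: single dose, 48 h. Readout: percent growth (0 = no net growth; negative = cell death). Active: <10.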 Unmarked numbers belong to inactive results. The source made the active and inactive calls.

Legend:
Assay in all cases: NCI-60 one-dose screen, 48 h (100 = growth as untreated, 0 = no growth, -100 = all killed)
Conditions in all cases: 10 µM unless noted
[1] = system: NCI-H23 lung
[2] = system: NCI-H226 lung
[3] = system: NCI-H322M lung
[4] = system: HOP-62 NSCLC
[5] = system: NCI-H460 lung
[6] = system: HOP-92 NSCLC
[7] = system: NCI-H522 lung
[8] = system: A549/ATCC NSCLC
[9] = system: 786-0 renal
[10] = system: COLO 205 colon

Structure (SMILES): C#C[C@]1(OC(=O)CCCCCC)CC[C@H]2[C@@H]3CCC4=CC(=O)CC[C@@H]4[C@H]3CC[C@@]21C
- growth [1]: 19%
- growth [2]: 54.8%
- growth [3]: 49.5%
- growth [4]: 35.5%
- growth [5]: 21.2%
- growth [6]: 58.6%
- growth [7]: 20.5%
- growth [8]: 46.1%
- growth [9]: 56.5%
- growth [10]: 29.3%

Structure (SMILES): COc1cc(/C=C\c2cc(OC)c(OC)c(OC)c2)cc(N/C=C\C(=O)c2cc(OC)c(OC)c(OC)c2)c1OC
- growth [1]: 29.6%
- growth [2]: 47.2%
- growth [3]: 36.8%
- growth [4]: 13.3%
- growth [5]: 17.3%
- growth [6]: -9.27% (active)
- growth [7]: 6.46% (active)
- growth [8]: 40%
- growth [9]: 44%
- growth [10]: 3.1% (active)

Structure (SMILES): CCCC[C@H](NC(=O)[C@H]1CCCN1C)C(=O)N(C)[C@H](C[C@@H](OC(C)=O)c1nc(C(=O)N[C@@H](Cc2ccccc2)C[C@H](C)C(=O)OCC)cs1)C(C)C
- growth [1]: 24.4%
- growth [2]: 37.2%
- growth [3]: 33.3%
- growth [4]: 21.8%
- growth [5]: 7.53% (active)
- growth [6]: 7.16% (active)
- growth [7]: -12.1% (active)
- growth [8]: 8.16% (active)
- growth [9]: 3.94% (active)
- growth [10]: -66.7% (active)

Structure (SMILES): O=C(c1ccccc1O)c1[nH]c(Cl)c(Cl)c1-n1c(C(=O)c2ccccc2O)cc(Cl)c1Cl
- growth [1]: -10.6% (active)
- growth [2]: -1.5% (active)
- growth [3]: -0.432% (active)
- growth [4]: -9.18% (active)
- growth [5]: 0.792% (active)
- growth [6]: -37.6% (active)
- growth [7]: -17.9% (active)
- growth [8]: 3.18% (active)
- growth [9]: -9.15% (active)
- growth [10]: -95.7% (active)

Structure (SMILES): CC[C@H](C)[C@H](NC(=O)[C@H]1CCCCN1C)C(=O)N(C)[C@H](C[C@@H](OC(C)=O)c1nc(C(=O)NC23CC(C(=O)OC)(C2)C3)cs1)C(C)C
- growth [1]: 18.4%
- growth [2]: 18.3%
- growth [3]: 55.7%
- growth [4]: 11.8%
- growth [5]: 8.77% (active)
- growth [6]: -1.71% (active)
- growth [7]: -22.3% (active)
- growth [8]: 9.09% (active)
- growth [9]: 9.6% (active)
- growth [10]: -46.8% (active)

Structure (SMILES): CSc1nc(Cl)cc(N2CC2)n1
- growth [1]: 103%
- growth [2]: 108%
- growth [3]: 128%
- growth [4]: 103%
- growth [5]: 105%
- growth [6]: 93%
- growth [7]: 126%
- growth [8]: 102%
- growth [9]: 104%
- growth [10]: 139%

Structure (SMILES): O=NN1CCCc2cccc(O)c21
- growth [1]: -6.22% (active)
- growth [2]: 76.5%
- growth [3]: 41.8%
- growth [4]: 31.9%
- growth [5]: 4.79% (active)
- growth [6]: 71.6%
- growth [7]: -21.7% (active)
- growth [8]: 37.6%
- growth [9]: 27.2%
- growth [10]: 94%

Structure (SMILES): CC(C)=CCC/C(C)=C/C=N\N=C(/N)N[N+](=O)[O-]
- growth [1]: 97.6%
- growth [2]: 99.3%
- growth [3]: 95.9%
- growth [4]: 87.2%
- growth [5]: 110%
- growth [6]: 89.8%
- growth [7]: 47.7%
- growth [8]: 97.4%
- growth [9]: 80.4%
- growth [10]: 103%

Structure (SMILES): COC(=O)[C@@H](C[C@H](Cc1ccccc1)NC(=O)c1csc([C@@H](C[C@H](C(C)C)N(C)C(=O)[C@@H](NC(=O)[C@H]2CCCCN2C)C(C)C)OC(C)=O)n1)NC(=O)OCc1ccccc1
- growth [1]: 35.1% [9.5 µM]
- growth [2]: -36.8% [9.5 µM] (active)
- growth [3]: 43.1% [9.5 µM]
- growth [4]: 12.1% [9.5 µM]
- growth [5]: 5.31% [9.5 µM] (active)
- growth [6]: 25.7% [9.5 µM]
- growth [7]: -45.5% [9.5 µM] (active)
- growth [8]: 14.1% [9.5 µM]
- growth [9]: 15.8% [9.5 µM]
- growth [10]: -65.4% [9.5 µM] (active)

Structure (SMILES): CN1C(=O)N[C@H]2[C@@H]3NC(=O)c4ccc(Br)n4[C@@H]3C[C@]21O
- growth [1]: -14.5% (active)
- growth [2]: -17.4% (active)
- growth [3]: -6.85% (active)
- growth [4]: -31.8% (active)
- growth [5]: -10.6% (active)
- growth [6]: -9.65% (active)
- growth [7]: -38.2% (active)
- growth [8]: -9.09% (active)
- growth [9]: -19.3% (active)
- growth [10]: -49.5% (active)

Structure (SMILES): O=NNc1ccccn1
- growth [1]: 79.4%
- growth [2]: 91.1%
- growth [3]: 126%
- growth [4]: 90.3%
- growth [5]: 41.7%
- growth [6]: 92.1%
- growth [7]: 64.3%
- growth [8]: 95.1%
- growth [9]: 106%
- growth [10]: 95.8%

Structure (SMILES): CCc1ccccc1[C@@H]1C[C@]2(C)CCO[C@@H]2OO1
- growth [1]: 104%
- growth [2]: 102%
- growth [3]: 105%
- growth [4]: 98.2%
- growth [5]: 107%
- growth [6]: 92.7%
- growth [7]: 104%
- growth [8]: 96.8%
- growth [9]: 101%
- growth [10]: 118%

Structure (SMILES): O=C1N[C@@H]2[C@@H](O)[C@@H](O)[C@H](O)C[C@H]2c2cc3c(c(O)c21)OCO3
- growth [1]: -14.9% (active)
- growth [2]: -38.3% (active)
- growth [3]: -14.7% (active)
- growth [4]: -18.9% (active)
- growth [5]: -15.1% (active)
- growth [6]: -19% (active)
- growth [7]: -32.6% (active)
- growth [8]: -8.4% (active)
- growth [9]: -10.8% (active)
- growth [10]: -38.2% (active)

Structure (SMILES): COc1cc(C=Nc2cccc(C(=O)O)c2)ccc1N(CCCl)CCCl
- growth [1]: 103%
- growth [2]: 92.7%
- growth [3]: 100%
- growth [4]: 118%
- growth [5]: 75.4%
- growth [6]: 101%
- growth [7]: -3.21% (active)
- growth [8]: 96.6%
- growth [9]: 105%
- growth [10]: 67.1%

Structure (SMILES): CC(C)COC(C[N+](=O)[O-])C(Cl)(Cl)Cl (stereo not given)
- growth [1]: 105%
- growth [2]: 107%
- growth [3]: 106%
- growth [4]: 111%
- growth [5]: 108%
- growth [6]: 102%
- growth [7]: 98.6%
- growth [8]: 98.1%
- growth [9]: 112%
- growth [10]: 102%

Structure (SMILES): COc1cc(/C=C\c2cc(OC)c(OC)c(OC)c2)cc(NS(=O)(=O)c2cccc(Cl)c2)c1OC
- growth [1]: 22.9%
- growth [2]: 51.8%
- growth [3]: 50%
- growth [4]: 63.2%
- growth [5]: 6.99% (active)
- growth [6]: 47%
- growth [7]: 9.96% (active)
- growth [8]: 21.4%
- growth [9]: 6.56% (active)
- growth [10]: -68.2% (active)

Structure (SMILES): COC(=O)[C@@H](C)C[C@H](Cc1ccc2ccccc2c1)NC(=O)c1csc([C@@H](C[C@H](C(C)C)N(C)C(=O)[C@@H](NC(=O)[C@H]2CCCCN2C)C(C)C)OC(C)=O)n1
- growth [1]: 41.7%
- growth [2]: 80.2%
- growth [3]: 68.6%
- growth [4]: 64.7%
- growth [5]: 24.2%
- growth [6]: -5.09% (active)
- growth [7]: 22.2%
- growth [8]: 47.5%
- growth [9]: 26.5%
- growth [10]: -37.9% (active)

Structure (SMILES): CCOC(=O)[C@@H](C)C[C@H](Cc1ccccc1)NC(=O)c1csc([C@@H](C[C@H](C(C)C)N(C)C(=O)[C@@H](NC(=O)[C@H]2C[C@H](O)CCN2C)C(C)C)OC(C)=O)n1
- growth [1]: 30.7%
- growth [2]: -29.5% (active)
- growth [3]: 43.3%
- growth [4]: 10.7%
- growth [5]: 5.02% (active)
- growth [6]: 26.3%
- growth [7]: -39% (active)
- growth [8]: 13.5%
- growth [9]: 11.2%
- growth [10]: -61.4% (active)

Structure (SMILES): CC(=O)OC1C(OC/C2=C/C3[C@@H](C(C)C)CC=C(C)[C@@H]3CC(OC(=O)/C=C/c3cn(C)cn3)[C@]3(C)C=C[C@@]2(O)O3)OCC(O)C1O (stereo not given in full)
- growth [1]: 18.2%
- growth [2]: 63.5%
- growth [3]: 17.4%
- growth [4]: 8.78% (active)
- growth [5]: 9.03% (active)
- growth [6]: 35.3%
- growth [7]: 0.4% (active)
- growth [8]: 27.9%
- growth [9]: 15.9%
- growth [10]: -24.9% (active)

Structure (SMILES): COC[C@@H]1C[C@@]2(C)[C@@H](CC[C@@H]3[C@@H]2CC[C@@]2(C)[C@H]3CC[C@]2(C)O)CC1=O
- growth [1]: 108%
- growth [2]: 106%
- growth [3]: 105%
- growth [4]: 107%
- growth [5]: 101%
- growth [6]: 100%
- growth [7]: 73.6%
- growth [8]: 90.6%
- growth [9]: 94.9%
- growth [10]: 109%

Structure (SMILES): CC(=O)OC1CCC2C3CCC4=C/C(=N/OC(=O)c5ccc(N(CCCl)CCCl)cc5)CCC4(C)C3CC(C)C12 (stereo not given)
- growth [1]: 69.7%
- growth [2]: 94%
- growth [3]: 91.7%
- growth [4]: 78.6%
- growth [5]: -4.94% (active)
- growth [6]: 92.5%
- growth [7]: 79.2%
- growth [8]: 56.6%
- growth [9]: 87%
- growth [10]: 83.7%

Structure (SMILES): CC(=O)O[C@H]1CC[C@H]2[C@@H]3CC=C4c5nc(-c6ccccc6)sc5CC[C@]4(C)[C@H]3CC[C@]12C
- growth [1]: 71.7%
- growth [2]: 95.5%
- growth [3]: 91.4%
- growth [4]: 72.1%
- growth [5]: 39.4%
- growth [6]: 102%
- growth [7]: 43.8%
- growth [8]: 57.9%
- growth [9]: 66.3%
- growth [10]: 7.45% (active)

Structure (SMILES): CCOP1(=O)CC(C)=C(Cl)C(P(=O)(OCC)OCC)C1 (stereo not given)
- growth [1]: 91.5%
- growth [2]: 103%
- growth [3]: 124%
- growth [4]: 93.9%
- growth [5]: 112%
- growth [6]: 89.1%
- growth [7]: 71.3%
- growth [8]: 90.4%
- growth [9]: 115%
- growth [10]: 94.1%

Structure (SMILES): O=[N+]([O-])CC(O)C(Cl)(Cl)Cl (stereo not given)
- growth [1]: 98.6%
- growth [2]: 103%
- growth [3]: 103%
- growth [4]: 99.8%
- growth [5]: 101%
- growth [6]: 93.2%
- growth [7]: 99.1%
- growth [8]: 106%
- growth [9]: 103%
- growth [10]: 98.2%

Structure (SMILES): CC(=O)O[C@H]1C(=O)[C@@]2(C)[C@H]([C@H](OC(=O)c3ccccc3)[C@]3(O)C[C@H](OC(=O)[C@H](OC(=O)OCC4COC(C)(C)O4)[C@@H](NC(=O)c4ccccc4)c4ccccc4)C(C)=C1C3(C)C)[C@]1(OC(C)=O)CO[C@@H]1C[C@@H]2O (stereo not given in full)
- growth [1]: 37.8%
- growth [2]: 72.8%
- growth [3]: 40.6%
- growth [4]: 48.1%
- growth [5]: 13.1%
- growth [6]: 74%
- growth [7]: 38.7%
- growth [8]: 30%
- growth [9]: 54.2%
- growth [10]: 7.19% (active)
